# Source: PubChem
# Sampled rows, rich in hits. Any-hit rate of the full collection: about 19%.
# HT1080NT lethal: kills 2HG-producing HT-1080-NT fibrosarcoma cells; actives 1.6% (n = 360,000); HT-1080-NT fibrosarcoma viability, CellTiter-Glo ATP luminescence, 48 h; Potency, µM (highest dose often 46.1 µM), hits mostly cytotoxic;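 note: NT is the 2HG producing partner of a matched IDH1 knockdown line; nearly all actives have a fitted effect of over 55% in size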
#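 Compounds were tested in concentration-response format on HT-1080-NT cells for 48 hours at 37 degrees C. Cell viability came from CellTiter-Glo luminescence; curves were classified by r2, response magnitude and activity.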
# ELG1 DNA repair: ELG1-dependent DNA repair inhibition; actives 2.3% (n = 330,000); HEK293T ELG1-luciferase reporter, luminescence, 16 h; DNA damage induced by 5-fluorouridine; Potency, µM (top dose mostly 46.1 µM), actives largely listed as inhibitors; note: nearly all actives have a fitted effect of over 55% in size
#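 HEK293T cells expressing luciferase-tagged ELG1 (2,000/well) received 5-Fluorouridine plus compound or DMSO for 16 hr at 37 °C. Luciferase was read by ONE-Glo luminescence after 30 min at room temperature.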
# DT40 TDP1 no CPT: qHTS for Inhibitors of human tyrosyl-DNA phosphodiesterase 1 (TDP1): qHTS in cells in absence of CPT; Potency, µM (titrated, usually from 46.2 µM), usual class: inhibitors; AID 686978, 2013; actives 15% (n = 420,000); DT40 Tdp1-/- hTDP1 cells, no CPT, ATP luminescence, 48 h; note: nearly all actives have a fitted effect of over 55% in size
#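 Compound effects on proliferation are scored in DT40 Tdp1-/-;hTDP1 cells in the absence of CPT. ATP levels (CellTiter-Glo luminescence) are recorded after a ≥48 hr, 37 °C incubation.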
# TDP1 cell CPT: growth inhibition of DT40 Tdp1-/-;hTDP1 cells with camptothecin (screen for TDP1 inhibitors). chicken DT40 Tdp1-/-;hTDP1 cells + 20 nM CPT, ATP luminescence, 48 h. Potency, µM (highest dose often 46.2 µM), most hits filed as inhibitors. actives 12% (n = 420,000). AID 686979; note: nearly all actives have a fitted effect of over 55% in size
#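 Chicken DT40 Tdp1-/- cells complemented with human TDP1, 400 cells/well, exposed to compounds plus 20 nM camptothecin for at least 48 h at 37 C; viability read as ATP content by CellTiter-Glo luminescence.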
# IL1B secr inh: inflammasome signaling inhibition, IL-1 beta readout; actives 4.7% (n = 360,000); activity change, % at 57.5 µM; THP-1 LPS/ATP IL-1B secretion, AlphaLISA, 16 h; hits give low values; in the data active = activity change below about -50%; inconclusive = mostly about -30% to -49%
#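 THP-1 cells pretreated 1 hr with compounds (up to 57.5 uM final), then stimulated with LPS (250 ng/mL final) plus ATP (1.25 mM final); secreted IL-1B measured by AlphaLISA after 16 hr, decreased signal indicating inhibition.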
# HT1080 IDH1KD tx: HT-1080 IDH1 knockdown cell toxicity (counter line); Potency, µM (doses to about 46.1 µM), actives largely listed as cytotoxic; HT-1080 IDH1 knockdown viability, ATP luminescence, 48 h; AID 686971; actives 2% (n = 360,000)
#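 In this qHTS, HT-1080 cells depleted of IDH1 are exposed for 48 h at 37 °C to compound titrations. Toxicity is scored from CellTiter-Glo luminescence, with DMSO as full viability and medium alone as none.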
# A number is an active result; . = inactive; ? = inconclusive; / = not tested or not shown. Unless noted, calls come from the whole dose curve; as a rule, active = well fitted curve in the direction sought with a large enough effect; inconclusive = small, poorly fitted or top-dose-only effect, or another doubt; inactive = no such curve, though single readings can be large; an effect the other way counts as inactive or inconclusive.
SMILES,HT1080NT lethal,ELG1 DNA repair,DT40 TDP1 no CPT,TDP1 cell CPT,IL1B secr inh,HT1080 IDH1KD tx
O=c1oc(-c2cccc(Cl)c2)nc2c1cnn2-c1ccccc1,.,.,?,?,.,.
Cc1ccc(C(=O)c2c(N)c(C(=O)Nc3cccc(C(F)(F)F)c3)c3ccccn23)cc1,/,/,?,.,/,/
CN(Cc1ccccc1)C(=O)c1oc(=O)c2ccccc2c1-c1ccccc1,.,.,?,?,.,.
O=C(Cc1csc2nc(-c3ccc(F)cc3)cn12)NCc1ccccc1,/,/,?,16µM,/,/
COC(=O)c1cc(OC)c(OC)c(OC)c1[N+](=O)[O-],.,.,.,.,.,.
COc1ccc(C(=O)NC(=O)COC(=O)C2CC2C)cc1 (stereo not given),.,.,.,.,.,.
Cc1ccc(N/C(N)=N/c2nc(CSc3ccccn3)cc(=O)[nH]2)c(C)c1,.,?,18.4µM,?,.,?
CSc1ccc(C2Nc3ccccc3-c3cc(C)nn32)cc1 (stereo not given),.,.,.,.,.,.
O=C1c2ccccc2-n2c1nc1ccccc1c2=O,.,?,1.3µM,1.3µM,.,.
Cc1ccc(-n2c(-c3ccc(Br)cc3)nc3c(cnn3-c3ccccc3)c2=O)cc1,/,/,21µM,?,/,/
Cc1ccc(Cl)cc1N1CCN(C(=O)C2CCN(S(=O)(=O)Cc3ccccc3)CC2)CC1,/,/,13µM,4.1µM,/,/
COc1ccc(-c2nc3cc(C)ccn3c2NCC2CCCO2)cc1OC (stereo not given),.,/,.,.,.,.
CCCCCCSc1nc2c(c(=O)[nH]c(=O)n2C)n1C,?,.,20.6µM,?,.,.
COc1ccccc1N1CCN(c2ncnc3sc(C(=O)NCC4CCCO4)c(C)c23)CC1 (stereo not given),.,9.2µM,13µM,?,.,.
COc1ccccc1N1CCN(S(=O)(=O)c2c(C)sc3ncn(CC(=O)N(C)c4ccc(C(C)C)cc4)c(=O)c23)CC1,/,/,?,13µM,/,/
Cc1cc(C)nc(NC(=O)/C=C/c2ccc(Cl)cc2Cl)c1,.,?,13µM,?,-52.8,.
O=S(=O)(C/C(=C/CO)S(=O)(=O)c1ccccc1)c1ccccc1,7.1µM,?,2.3µM,0.82µM,-106,2µM
Cc1ccc2c(c1)N(CC(=O)N1CCCCC1C)C(=O)CO2 (stereo not given),.,.,.,.,.,.
C/C(=N/NC(=O)OC(C)(C)C)c1ccco1,.,?,.,.,.,.
COc1cc(NC(=O)Cn2cnc(C(=O)Nc3ccc(C)c(C)c3)n2)cc(OC)c1OC,.,.,.,.,.,.
Fc1ccccc1CNCCCSc1nnnn1-c1ccccc1,/,/,?,16.4µM,/,/
Cc1ccc(-c2nc3c(cnn3-c3ccccc3)c(=O)n2-c2cccc(Cl)c2)cc1,/,/,13µM,23µM,/,/
Cc1nc2sccn2c(=O)c1S(=O)(=O)Nc1cc(C(F)(F)F)ccc1Cl,/,/,.,.,/,/
Cc1cc2ccccc2n1CCNC(=O)c1cccc(Cl)c1,/,/,7.3µM,15µM,/,/
CC(C)Oc1ccc(C(=O)N(Cc2ccc(N(C)C)cc2)Cc2ccco2)cc1,/,/,13µM,?,/,/
CCCCn1c(=O)[nH]c(=O)c2c1nc(-c1ccccc1F)n2Cc1ccccc1OC,.,?,?,23µM,.,.
CCC(=O)N1CCC1(C)C(=O)Nc1ccccc1 (stereo not given),.,/,.,.,.,.
